Reference: PubChem BioAssay AID817 (Emory University Molecular Libraries Screening Center, 2007)
Among all 140,000 compounds or so, about 300 (0.21%) were called active.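 Rule for the calls: active = z-score above 3 at both the 24 hr and the 30 hr optical density reads; inactive = the rest, inconclusive results apart.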 For the sample, actives were picked, then their nearest neighbours and some compounds at random.

Experiment: restorers of sdo1-deficient yeast growth – S. cerevisiae, bone marrow failure model, primary screen (AID 817);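 note: z-score against mean and SD of all compound wells on the same plate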
Details: S. cerevisiae sdo1-depleted JHY4D growth rescue, at 10 µM, stronger effect = higher value, pdr5 snq2 efflux-pump mutant strain
[1] = OD600, measured here: growth rescue at 24 h

SMILES	z-score (OD600 30 h)	z-score [1]
CC(C)NC(=S)N1CCN(S(C)(=O)=O)CC1	0.56 (inactive)	0.03
CCn1c(SCC(=O)N/N=C/C=C/c2ccccc2[N+](=O)[O-])nnc1-c1ccccc1	0.43 (inactive)	-0.06
CCOc1ccc(S(=O)(=O)N/N=C(\C)c2ccc(Cl)c(Cl)c2Cl)cc1	1.17 (inactive)	1.85
CCOC(=O)c1c(/N=C/C2C(=O)CC(C)(C)CC2=O)sc(C)c1C	0.94 (inactive)	1.36
NC(=O)CCC(NS(=O)(=O)c1ccc(Cl)cc1)C(=O)NCc1ccccc1Cl (centres undefined)	-0.28 (inactive)	-1.21
N/C(=N\OC(=O)N1c2ccccc2Sc2ccccc21)c1ccc(Br)cc1	-1.34 (inactive)	-1.41
CC(=O)N1CCN(CC(=O)Nc2ccc(SC(F)F)cc2)CC1	1.61 (inactive)	1.79
CC(=O)COc1ccc2c(-c3ccccc3)cc(=O)oc2c1	-0.11 (inactive)	-0.39
COc1ccc(C2Nc3ccccc3C(=O)N2c2ccc(Cl)cc2)cc1Cn1cc([N+](=O)[O-])cn1 (centres undefined)	-0.41 (inactive)	-0.21
O=S(=O)(NCC1CCCO1)c1cnc(Cl)c(Cl)c1 (centres undefined)	1.1 (inactive)	0.93
Cc1cccc(Nc2nc3c(S(=O)(=O)c4ccccc4)nnn3c3ccccc23)c1C	2.09 (inactive)	3.12
CS(=O)(=O)N(Cc1ccccc1)c1ccc(C(=O)NN=C2CCCCCC2)cc1	-0.22 (inactive)	-0.83
CCCCC(=O)N/N=C(\C)CC(=O)Nc1cc(Cl)ccc1OC	0.09 (inactive)	-0.2
COc1ccc(NC(=S)NC2CCS(=O)(=O)C2)cc1 (centres undefined)	-0.13 (inactive)	-0.11
COc1cc(OC)nc(NC(=O)CCl)n1	-0.13 (inactive)	-1.15
COC(=O)c1cc(C(=O)N(Cc2ccccc2)c2ccccn2)cc([N+](=O)[O-])c1	-0.07 (inactive)	-0.08
CC(Oc1ccccc1F)C(=O)NN (centres undefined)	-0.12 (inactive)	-0.98
CC[C@H]1OC(=O)[C@H](C)[C@@H](O[C@H]2C[C@@](C)(OC)[C@@H](O)[C@H](C)O2)[C@H](C)[C@@H](O[C@@H]2O[C@H](C)C[C@H](N(C)C)[C@H]2O)[C@](C)(O)C[C@@H](C)[C@@H]2N[C@@H](COCCOC)O[C@H]([C@H]2C)[C@]1(C)O	2.24 (inactive)	2.51
S=C(NCCc1ccccc1)NCc1ccccc1Cl	-1.82 (inactive)	-1.22
CCOc1ccccc1C1CC(c2cccc(NS(C)(=O)=O)c2)=NN1C(=O)c1ccccc1 (centres undefined)	-0.43 (inactive)	-0.52
CCn1c(/C=N/NC(=O)c2ccc(OC)cc2)nc2ccccc21	-1.61 (inactive)	-0.95
Cc1cc(C)cc(NC(=S)NCc2ccc(F)cc2)c1	-0.44 (inactive)	-0.91
CCOc1ccc2c(=O)c(-c3ccc4c(c3)OCCCO4)c(C)oc2c1	0.07 (inactive)	-0.34
CCCn1c(=O)c2c(C(F)(F)F)cc(-c3cccs3)nc2n(CCC)c1=O	1.32 (inactive)	2.13
Cc1ccc(N=C2NC(=O)c3cccc([N+](=O)[O-])c32)cc1	0.32 (inactive)	0.33
CN(C)/C(=N\OC(=O)c1ccccc1)c1nonc1N	-0.17 (inactive)	0.24

SMILES	z-score (OD600 30 h)	z-score [1]
CCOC(=O)C(C)Sc1nnc(CSc2nc3nc(C)cc(C)n3n2)o1 (centres undefined)	0.4 (inactive)	0.13
Cc1cccc(C(=O)c2cccc(C)c2)c1	-0.29 (inactive)	-0.6
O=C(Cc1cccc2ccccc12)NCCC1=CCCCC1	-0.77 (inactive)	-0.75
O=C(CN1CCN(S(=O)(=O)c2ccc(Br)cc2)CC1)Nc1ccccc1C(=O)c1ccccc1	-0.96 (inactive)	-0.1
CC1(C)C=C2[C@H]3CC[C@@H]4[C@@]5(C)CCC(=O)C(C)(C)[C@@H]5CC[C@@]4(C)[C@]3(C)CC[C@@]2(C(=O)O)CC1	-0.02 (inactive)	-0.53
O=C(NC(=S)Nc1ccc2oc(=O)ccc2c1)c1ccc(-c2cccc(Cl)c2Cl)o1	-0.64 (inactive)	0.44
O=c1c2sccc2nc(SCc2cc(=O)n3ccccc3n2)n1-c1ccc(Br)cc1	-0.28 (inactive)	0.04
N#C/C(=C\C1=C(N2CCOCC2)C(=C\c2ccccc2)/CC1)C(=O)Nc1ccccc1F	0.41 (inactive)	2.72
CC(=O)Nc1ccc(S(=O)(=O)NC2(C(F)(F)F)C(=O)Nc3c2c(=O)[nH]c(=O)n3Cc2ccccc2)cc1 (centres undefined)	0.9 (inactive)	-0.08
O=C(CSc1ccc(C(F)(F)F)cc1[N+](=O)[O-])NCCOc1ccccc1	-0.75 (inactive)	-0.39
COc1ccc(COC(=O)N/N=C(\C)CC(=O)Nc2ccc(Cl)cc2)cc1	-0.6 (inactive)	-0.79
CCCn1c(C)cc(/C=C(\C#N)C(=O)OCC(=O)Nc2cc(OC)c(OC)c(OC)c2)c1C	-0.22 (inactive)	-0.65
Cc1ccc(C(=O)CNc2ccc(F)cc2)cc1	0.78 (inactive)	-0.09
C=CCNC(=O)c1ccccc1NC(=O)c1ccc(Cl)c(S(=O)(=O)Nc2cccc(C)c2C)c1	-0.47 (inactive)	0.23
CN(C)C(CNC(=O)c1ccc(S(=O)(=O)NCc2ccco2)cc1)c1ccccc1 (centres undefined)	0.96 (inactive)	0.68
COc1ccc(/C(C)=N/Nc2cc(C(F)(F)F)ccc2Cl)c(OC)c1	-0.18 (inactive)	-0.33
CCOC(=O)C1=C(c2ccc(OC)cc2)C(=O)c2ccccc2C1=O	-1.39 (inactive)	-0.65
COc1cccc(-c2nnc(NC(=O)c3ccc(S(=O)(=O)N(CC(C)C)CC(C)C)cc3)o2)c1	5.73 (active)	8.93
CC1CCCC(NC(=O)COC(=O)[C@@H]2CC(O)CN2S(=O)(=O)c2ccc3c(c2)OCCO3)C1C (some centres undefined)	1.03 (inactive)	1.42
Cc1ccc(Sc2ccncc2S(N)(=O)=O)cc1	1.59 (inactive)	0.76
CCOc1ccc(C(=O)NC(=S)Nc2ccc(N3CCOCC3)c(Cl)c2)cc1[N+](=O)[O-]	-1.76 (inactive)	-1.28
COc1ccc(C(C[N+](=O)[O-])n2nc(C)cc2C)cc1 (centres undefined)	-2.03 (inactive)	-0.33
Cc1c(C(=O)NCCN2C(=O)S/C(=C\c3cccs3)C2=O)cccc1[N+](=O)[O-]	-0.51 (inactive)	-0.6
COCCCNC(=O)CNC(=S)N(Cc1cc(OC)c(OC)c(OC)c1)C1CCCC1	1.27 (inactive)	0.62
O=C(OCC(=O)c1c[nH]c2ccccc12)c1cccc(O)c1	0 (inactive)	0
O=C(N/N=C/c1ccc2c(c1)OCO2)c1ccc(Cn2cc([N+](=O)[O-])cn2)o1	0.69 (inactive)	-0.21
